Laboratory results reported in PubChem BioAssay (NCATS).
“And” between values parts separate entries of the source, which are not always exact repeats. Equal entries are not always repeated. Records with an inconclusive call do not appear. The source made the active and inactive calls. Unless noted, the call rests on the fitted dose curve; in most records, active means well fitted curve in the direction sought with a large enough effect; inconclusive means small, poorly fitted or top-dose-only effect, or another doubt; inactive means no such curve, though single readings can be large; an effect the other way counts as inactive or inconclusive.

Legend:
[1] = Cell Viability - BJ (AID 421; calls by dose curve;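 further: potency means the concentration at half of the fitted maximal effect; cells exposed to compound for 40 hours at 37 °C before readout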); conditions: BJ fibroblast viability, qHTS
Procedure, shortened: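 Luminescent ATP signal (CellTiter-Glo, 20 min at room temperature) served as the read-out of viable BJ cells after 40 hours of compound treatment. Responses were scaled between DMSO and 100 uM tamoxifen, and AC50 values were obtained by Hill modeling.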

[2] = Cell Viability - MRC5 (AID 434; calls by dose curve;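 further: potency means the concentration at half of the fitted maximal effect; cells exposed to compound for 40 hours at 37 °C; potency reflects cytotoxicity seen as loss of intracellular ATP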); conditions: MRC5 lung fibroblast viability, qHTS
Procedure, shortened: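 qHTS cytotoxicity in human lung fibroblast MRC5 cells; 40 hr treatment, 37 °C; cellular ATP by luciferase luminescence; DMSO = 0%, 100 uM tamoxifen = 100% inhibition; Hill-fit AC50.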

[3] = Cellular Toxicity (caspase-3) HepG2 (AID 654); conditions: HepG2 caspase-3 activation, luminescence; series mostly up to 92.2 µM;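 further: cells exposed to compound for 16 hours before reading; 0% = DMSO alone and 100% = caspase signal from 100 µM tamoxifen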
Procedure, shortened: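 Cells plated 5 hr at 37 °C, compound added, incubated 16 hr at 37 °C. Caspase-Glo 3/7 reagent followed, 20 min at room temperature, then luminescence read. Activation scored as signal increase; AC50 from Hill fit.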

[4] = Cellular Toxicity (caspase-3) Jurkat (AID 655); conditions: Jurkat caspase-3 activation, luminescence; caspase-3 activation: at 92.2 µM (top of the series), DMSO = 0%, tamoxifen = 100%;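 further: cells exposed to compound for 16 h at 37 °C before reading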
Procedure, shortened: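 Jurkat cells (5000/well) in complete medium were treated with compounds for 16 hr at 37 °C, then Caspase-Glo 3/7 luminescence was read after 20 min at room temperature. Data normalized to DMSO (basal) and 100 uM tamoxifen (100%); AC50 from Hill fit.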

[5] = Cellular Toxicity (caspase-3) SHSY5Y (AID 657); conditions: SH-SY5Y caspase-3 activation; series mostly up to 91.7 µM
Procedure, shortened: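 SH-SY5Y human neuroblastoma cells (1500/well) were treated with compounds for 16 h at 37 °C, then Caspase-Glo 3/7 luminescence was read after 1 h at room temperature. Data normalized to DMSO and 10 uM staurosporine; AC50 from Hill fits.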

[6] = Cellular Toxicity (caspase-3) BJ (AID 658); conditions: BJ fibroblasts, luminescence; Potency: caspase-3 activation; series mostly up to 91.7 µM
Procedure, shortened: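 Readout: Caspase-Glo 3/7 luminescence increase in BJ cells after 16 hr treatment at 37 °C. Staurosporine and tamoxifen served as positive controls; AC50 values came from Hill modelling of data normalized to DMSO and 10 uM staurosporine.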

[7] = Cellular Toxicity (caspase-3) MRC-5 (AID 659); conditions: MRC-5 cells, luminescence, normalized: DMSO 0%, 10 µM staurosporine 100%; series mostly up to 91.7 µM
Procedure, shortened: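 Concentration-dependent caspase 3/7 activation is measured in human normal lung fibroblasts (MRC-5) following 16-hour treatment. AC50 values come from standard Hill-equation modeling of luminescence normalized to DMSO and 10 uM staurosporine.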

[8] = Cellular Toxicity (caspase-3) Mesangial (AID 660); conditions: mesangial cells, normalized: DMSO 0%, 100 µM tamoxifen 100%; series mostly up to 91.7 µM;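 further: combined caspase 3 and 7 activity read by Caspase-Glo luminescence; cells exposed to compound for 16 h before the caspase read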
Procedure, shortened: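 Mesangial cells, 1000/well, 5 h settle at 37 °C; compound 16 h, 37 °C; Caspase-Glo 3/7 reagent 20 min RT; luminescence. Norm.: DMSO = 0%, tamoxifen 100 uM = 100%. AC50, Hill fit.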

[9] = Cellular Toxicity (caspase-3) SK-N-SH (AID 661); conditions: SK-N-SH caspase-3 activation, qHTS, DMSO as zero, staurosporine as full; series mostly up to 91.7 µM
Procedure, shortened: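 Human neuroblastoma SK-N-SH, 1500 cells/well, 5 hr pre-incubation, then compound 16 hr, 37 °C. Caspase-Glo 3/7 reagent, 1 hr RT, luminescence. Norm. to DMSO/10 uM staurosporine; Hill-fit AC50.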

[10] = Cellular Toxicity (caspase-3) Hek293 (AID 664); conditions: HEK293 caspase-3 activation, DMSO = 0%, 100 µM tamoxifen = 100%; at 92.2 µM (top of the series);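 further: cells exposed to compound for 16 h at 37 °C before readout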
Procedure, shortened: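 Cells plated, 5 hr at 37 °C; compounds added; 16 hr at 37 °C; Caspase-Glo 3/7 reagent, 20 min RT; luminescence read. Activation expressed relative to DMSO and 100 uM tamoxifen, AC50 by Hill model.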

[11] = Cellular Toxicity (caspase-3) Renal Proximal Tubule (AID 667); conditions: renal proximal tubule cells, primary cells freshly taken from rat; Potency: caspase-3 activation; series mostly up to 91.7 µM;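 further: cells exposed to compound for 16 hours at 37 °C before detection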
Procedure, shortened: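 Primary rat proximal tubule cells, 1000/well, 5 h plating at 37 °C, then compound 16 h at 37 °C. Caspase-Glo 3/7 reagent, 1 h RT, luminescence. Normalized to DMSO (basal) and 10 uM staurosporine (100%); Hill-fit AC50.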

[12] = MultiTox-Fluor Cytotoxicity Assay - LYMP1-001 - Dead Cells (AID 946); conditions: LYMP1-001 lymphoblastoid cells, dead-cell protease fluorescence; series mostly up to 92.2 µM;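 further: 0% = DMSO and 100% = tetraoctylammonium bromide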
Procedure, shortened: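 AC50 from Hill fit of concentration-response; data normalized to DMSO (basal) and 15 uM tetraoctylammonium bromide (100%). LYMP1-001 lymphoblastoid cells, 2500/well, 16 hr compound at 37 C; dead-cell protease fluorescence, Ex/Em 485/520.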

[13] = Cell Viability - LYMP1-002 - Assay at 16 hr (AID 948); conditions: LYMP1-002 lymphoblastoid cell viability; series mostly up to 92.2 µM;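 further: 0% = DMSO alone and full effect = 92 µM tetraoctylammonium bromide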
Procedure, shortened: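 Human lymphoblastoid cells (LYMP1-002), 2500/well, were preincubated 5 hr at 37 C, then exposed to compounds for 16 hr at 37 C in complete medium. Cellular ATP was read by CellTiter-Glo luminescence after 30 min at room temperature; AC50 from Hill fits.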

[14] = MultiTox-Fluor Cytotoxicity Assay - LYMP1-002 - Live Cells (AID 955); conditions: LYMP1-002 lymphoblastoid live-cell protease fluorescence viability; series mostly up to 46.1 µM; further: on the % scale 0 is the no-effect control and ±100 the full control effect
Procedure, shortened: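 Read-out is live-cell protease activity (cell-permeant GF-AFC substrate, fluorescence Ex/Em=405/510), where a decrease indicates acute toxicity. Human lymphoblastoid cells were treated 16 hours at 37 C in a concentration series, and AC50 values came from standard Hill modelling.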

[15] = Cell Viability - LYMP1-003 - Assay at 24 hr (AID 963); conditions: LYMP1-003 lymphoblastoid cell viability; series mostly up to 92.2 µM;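 further: plate controls were DMSO only for no effect and tetraoctylammonium bromide positive control for full effect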
Procedure, shortened: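 Cells seeded at 2500/well, 5 hr at 37 C; compounds added; 24 hr at 37 C; CellTiter-Glo added, 30 min room temperature; luminescence read. Decrease in ATP taken as cytotoxicity, AC50 from Hill modelling.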

[16] = Cell Viability - LYMP2-026 (AID 989); conditions: LYMP2-026 lymphoblastoid cell viability, qHTS; series mostly up to 92.2 µM;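 further: cells exposed to compound for 24 h at 37 °C; on the % scale 0 is the no-effect control and ±100 the full control effect; nearly all actives have a fitted effect of over 50% in size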
Procedure, shortened: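 Luminescent ATP signal (CellTiter-Glo, 30 min room temperature) measures viable lymphoblastoid cells after 24 hr compound treatment at 37 C. Decreased ATP reflects acute toxicity; AC50 values come from Hill-equation modeling.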

[17] = Cell Viability - LYMP1-002 - Assay at 24 hr (AID 993); conditions: LYMP1-002 lymphoblastoid cells viability; series mostly up to 92.2 µM; further: on the % scale 0 is the no-effect control and ±100 the full control effect
Procedure, shortened: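 Cells plated 2500/well, 5 hr 37 C; compounds added, 24 hr 37 C; CellTiter-Glo added, 30 min RT; luminescence read. Tetraoctylammonium bromide positive control. Hill-equation AC50.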

[18] = qHTS Assay for Identification of Small Molecule Inducers of Hypoxia Response (AID 2120; active means well fitted curve in the direction sought with a large enough effect in the signal ratio, with a control signal flat, not every such curve was filed as active; the % refers to the signal ratio; further: 0% is about no effect); conditions: hypoxia response reporter cells, beta-lactamase ratio readout; series mostly up to 104 µM
Procedure, shortened: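 ME-180 HRE-bla cells plated in Opti-MEM/0.5% dialyzed FBS, rested 4-5 h, then dosed with compound titrations by pin tool. After 17 h at 37 degrees C, CCF4 dye loaded 2.5 h at RT; 460/530 nm ratio gave %Activity and AC50.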

[19] = target: Peroxisome proliferator-activated receptor alpha (Homo sapiens) (UniProt Q07869); test: qHTS assay for small molecule agonists of the peroxisome proliferator-activated receptor alpha (PPARalpha) signaling pathway (AID 651778); conditions: PathHunter PPARalpha complementation, chemiluminescence, 6 h; max response: stronger effect = higher value; further: % of control where 0% means no effect
Procedure, shortened: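 Chemiluminescence from complemented enzyme reported PPARalpha activation in cells after 6 hr of compound treatment at 37 C. The detection reagent was incubated for 60 min at room temperature, and compounds were scored as agonists.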

[20] = qHTS assay for cell viability of the p53RE-bla HCT-116 cell line (AID 743292); conditions: p53RE-bla HCT-116 viability, ATP luminescence, 16 h; series mostly up to 95 µM; further: on the % scale 0 is the no-effect control and ±100 the full control effect; nearly all actives have a fitted effect of over 55% in size
Procedure, shortened: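 Viability of compound-treated p53RE-bla HCT-116 cells is taken from ATP-dependent luciferase luminescence. Treatment lasts 16 h at 37 C after a 5 h settling period; detection follows 30 min at room temperature.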

Sequence of Peroxisome proliferator-activated receptor alpha (Homo sapiens) (Q07869 whole entry, looked up): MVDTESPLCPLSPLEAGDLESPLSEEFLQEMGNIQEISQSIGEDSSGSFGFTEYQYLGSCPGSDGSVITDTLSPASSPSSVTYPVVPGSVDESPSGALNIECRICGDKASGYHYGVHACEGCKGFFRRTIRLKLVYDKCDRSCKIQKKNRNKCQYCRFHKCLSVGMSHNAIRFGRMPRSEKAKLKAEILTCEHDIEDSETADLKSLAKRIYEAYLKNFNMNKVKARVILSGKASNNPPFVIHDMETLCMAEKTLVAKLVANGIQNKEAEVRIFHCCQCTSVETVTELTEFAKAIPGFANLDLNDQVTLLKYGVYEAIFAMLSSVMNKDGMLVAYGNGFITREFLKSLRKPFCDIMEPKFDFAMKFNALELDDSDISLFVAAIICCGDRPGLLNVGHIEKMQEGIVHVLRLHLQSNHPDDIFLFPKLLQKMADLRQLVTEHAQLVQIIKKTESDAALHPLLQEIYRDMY

CCCCOC(=O)COc1ccc(Cl)cc1Cl
inactive: Potency [1] > 92 µM | Potency [2] > 92 µM | Potency [3] | Potency [4] | Potency [5] | Potency [6] | outcome [7] | outcome [8] | outcome [9] | caspase-3 activation [10] -0.377% | Potency [11] | Potency [12] | Potency [13] | outcome [14] | Potency [15] | Potency [16] | Potency [17] | Potency [18] | max response [19] 7.72% and -1.16% | Potency [20]

c1ccncc1
inactive: Potency [1] > 92 µM | Potency [2] > 92 µM | Potency [3] | Potency [4] | Potency [5] | Potency [6] | outcome [7] | outcome [8] | outcome [9] | caspase-3 activation [10] -0.0676% | Potency [11] | Potency [12] | Potency [13] | outcome [14] | Potency [15] | Potency [16] | Potency [17] | Potency [18] | max response [19] -4.5% | Potency [20]

OCC(CO)(CBr)CBr
inactive: Potency [1] > 92 µM | Potency [2] > 92 µM | Potency [3] | Potency [4] | Potency [5] | Potency [6] | outcome [7] | outcome [8] | outcome [9] | caspase-3 activation [10] -0.451% | Potency [11] | Potency [12] | Potency [13] | outcome [14] | Potency [15] | Potency [16] | Potency [17] | Potency [18] | max response [19] -0.558% and -3.38% | Potency [20]

COc1ccc(C)cc1N
inactive: Potency [1] > 92 µM | Potency [2] > 92 µM | Potency [3] | Potency [4] | Potency [5] | Potency [6] | outcome [7] | outcome [8] | outcome [9] | caspase-3 activation [10] 0.602% | Potency [11] | Potency [12] | Potency [13] | outcome [14] | Potency [15] | Potency [16] | Potency [17] | Potency [18] | max response [19] -6.24% | Potency [20]

c1cc2c3c(c1)ccc1cccc(c13)C2
inactive: Potency [1] > 92 µM | Potency [2] > 92 µM | Potency [3] | Potency [4] | Potency [5] | Potency [6] | outcome [7] | outcome [8] | outcome [9] | caspase-3 activation [10] -1.87% | Potency [11] | Potency [12] | Potency [13] | outcome [14] | Potency [15] | Potency [16] | Potency [17] | Potency [18] | max response [19] 6.26% | Potency [20]

Cc1ccccc1OCC1CO1 (stereo not given)
inactive: Potency [1] > 92 µM | Potency [2] > 92 µM | Potency [3] | Potency [4] | Potency [5] | Potency [6] | outcome [7] | outcome [8] | outcome [9] | caspase-3 activation [10] 0.226% | Potency [11] | Potency [12] | Potency [13] | outcome [14] | Potency [15] | Potency [16] | Potency [17] | Potency [18] | max response [19] -1.41% | Potency [20]
